Data taken from PubChem BioAssay AID1445 (SRMLSC, 2008).
The campaign covered roughly 220,000 compounds. About 910 (0.41%) were called active.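 The calls were made as follows: active = primary inhibition above the hit cutoff, then over 50% inhibition at one or more dose response concentrations (cut at about 23% in these data, passing the limit was not always enough); inconclusive = conflicting primary data, or primary hits not chosen for dose response; inactive = low primary inhibition, or under 50% at every dose.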 What follows is part of a selection rich in actives, with near analogues and random picks from the rest. Potency and affinity values are given separately.

What follows are compounds tested against Aminopeptidase N (Plasmodium falciparum (isolate 3D7)) (UniProt O96935) (assay: P. falciparum M1AAP inhibitors, biochemical, fluorogenic H-Leu-NHMec substrate, 1536-well (AID 1445;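 also: plate controls were DMSO full reaction for no effect and no enzyme background for full effect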)). Settings: recombinant M1AAP, H-Leu-NHMec fluorogenic kinetic assay; at 30 µM, hits give high values unless noted.
Sequence of Aminopeptidase N (Plasmodium falciparum (isolate 3D7)) (O96935 whole entry, looked up): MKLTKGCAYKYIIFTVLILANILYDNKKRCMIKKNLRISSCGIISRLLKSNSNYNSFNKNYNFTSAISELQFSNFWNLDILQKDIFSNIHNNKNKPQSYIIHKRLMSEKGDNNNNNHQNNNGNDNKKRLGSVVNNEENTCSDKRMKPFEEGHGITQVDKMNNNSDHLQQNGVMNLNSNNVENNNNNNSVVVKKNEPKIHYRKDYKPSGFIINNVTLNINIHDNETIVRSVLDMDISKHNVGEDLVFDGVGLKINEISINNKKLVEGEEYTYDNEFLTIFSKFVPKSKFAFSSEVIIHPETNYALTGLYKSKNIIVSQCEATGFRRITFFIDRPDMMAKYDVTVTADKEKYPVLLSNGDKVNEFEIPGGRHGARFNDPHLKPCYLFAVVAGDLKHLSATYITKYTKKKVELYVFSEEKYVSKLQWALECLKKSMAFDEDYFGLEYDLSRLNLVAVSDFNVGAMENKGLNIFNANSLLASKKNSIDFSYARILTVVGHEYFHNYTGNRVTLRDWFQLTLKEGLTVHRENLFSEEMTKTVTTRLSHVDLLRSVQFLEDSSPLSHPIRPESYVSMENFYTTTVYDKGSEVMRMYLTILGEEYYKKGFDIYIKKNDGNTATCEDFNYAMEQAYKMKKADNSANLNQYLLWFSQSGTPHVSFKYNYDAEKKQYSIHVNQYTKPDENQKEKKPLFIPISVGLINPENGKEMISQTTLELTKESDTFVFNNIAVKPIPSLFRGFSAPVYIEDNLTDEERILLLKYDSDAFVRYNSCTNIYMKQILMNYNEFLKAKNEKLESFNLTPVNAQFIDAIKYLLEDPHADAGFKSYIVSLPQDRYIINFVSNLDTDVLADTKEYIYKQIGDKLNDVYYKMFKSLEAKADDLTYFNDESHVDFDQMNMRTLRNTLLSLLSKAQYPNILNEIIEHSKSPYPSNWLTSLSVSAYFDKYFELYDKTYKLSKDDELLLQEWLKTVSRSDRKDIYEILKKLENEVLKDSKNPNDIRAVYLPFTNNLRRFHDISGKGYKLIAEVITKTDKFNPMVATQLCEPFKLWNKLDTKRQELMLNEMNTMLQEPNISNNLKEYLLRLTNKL
With `CCOCCCNS(=O)(=O)c1ccc(OC)c(Cl)c1Cl` the inhibition was -1.01% (inactive).
With `CC1(NC(=S)NCCCCCCNC(=S)NC2(C)CCS(=O)(=O)C2)CCS(=O)(=O)C1` (centres undefined) the inhibition was -1.81% (inactive).
In the case of `CCOC(=O)CSc1nc2cc(C(=O)NCc3ccco3)ccc2c(=O)n1-c1ccc(F)cc1`, the inhibition is reported as 4.72% (inactive).
For `COc1ccc2nc(SCC(=O)N3CCCCCC3)c(C#N)cc2c1`, the inhibition was 6.08% (inactive).
For `CCn1c2ccccc2c2nnc(SCC(=O)Nc3cc(C)on3)nc21`, the inhibition was 1.82% (inactive).
In the case of `COc1ccccc1C(=O)N1CCN(Cc2cn[nH]c2-c2ccc(F)cc2F)CC1`, the inhibition is reported as 3.76% (inactive).
In the case of `CN(CC(=O)N1CCN(c2ccccn2)CC1)S(=O)(=O)c1cccc2nsnc12`, the inhibition is reported as 3.43% (inactive).
With `NC(=O)c1cc2c3ccccc3ccn2c1-c1ccccc1` the inhibition was 0.96% (inactive).
In the case of `Cc1ccc(NC(=O)CCc2c(C)nc3ncnn3c2C)cc1`, the inhibition is reported as 0.77% (inactive).
In the case of `O=C(Cc1ccccc1)Nn1c(-c2ccccc2)nc2ccccc2c1=O`, the inhibition is reported as 3.49% (inactive).
In the case of `Cc1ccc(N(Cc2ccccc2F)S(C)(=O)=O)cc1C`, the inhibition is reported as -9.52% (inactive).
With `COc1ccc2[nH]c(=O)c(CN(Cc3nnnn3Cc3ccco3)C3CCCCC3)cc2c1` the inhibition was 16% (inactive).
`CC(=O)Nc1nc(C(=O)O)cs1` was tested, and the inhibition was -0.08% (inactive).
In the case of `COc1c(O)cc2c(c1O)C(=O)CC(c1ccccc1)O2` (centres undefined), the inhibition is reported as 4.17% (inactive).
For `C=CCc1c(O)c(CC)cc2c(C)cc(=O)oc12`, the inhibition was 10.9% (inactive).
For `COc1ccc(C(=O)C(/C=N/O)=N/Nc2ccc(F)cc2)cc1`, the inhibition was 4.27% (inactive).
For `O=C(NCCc1ccccc1)c1nc2c(nnn2Cc2ccccc2Cl)c(=O)[nH]1`, the inhibition was -9.83% (inactive).
With `COc1ccc(/C=C/C(=O)c2ccc(Cl)s2)cc1O` the inhibition was 9.54% (inactive).
In the case of `Cc1ncc(CO)c(/C=N/NC(=S)Nc2ccc(C(C)C)cc2)c1O`, the inhibition is reported as 9.46% (inactive).
With `COc1ccc(Cl)cc1NC(=S)N1CCN(S(C)(=O)=O)CC1` the inhibition was 5.32% (inactive).
In the case of `O=C(Nc1nnc(SCc2ccccc2)s1)c1cccs1`, the inhibition is reported as -2.48% (inactive).
With `CC12CCC(=O)N1c1ccccc1C(=O)N2c1ccccc1` (centres undefined) the inhibition was 5.47% (inactive).
For `O=C(NC(Cc1ccccc1)C(=O)O)c1ccc(S(=O)(=O)N2CCOCC2)cc1` (centres undefined), the inhibition was -4.36% (inactive).
In the case of `O=C(NC1CCCC1)C1CCC(=O)N1C1CCCC1` (centres undefined), the inhibition is reported as 6.41% (inactive).
`O=C(CSc1nnc(NCc2ccccc2)s1)NC1CCS(=O)(=O)C1` (centres undefined) was tested, and the inhibition was -0.46% (inactive).
`CCOP(=O)(OCC)/C(C#N)=C/c1cc(OC)ccc1OC` was tested, and the inhibition was 1.01% (inactive).
`Cc1cccc(-n2cc(CN(C)Cc3nccn3C)c(-c3cccc(F)c3)n2)c1` was tested, and the inhibition was 4.73% (inactive).
For `COc1cccc(/C=N/NC(=O)CN2CC(c3ccccc3)CC2=O)c1O` (centres undefined), the inhibition was 5.93% (inactive).
For `C[C@H](CCC(=O)O)[C@H]1CC[C@H]2[C@@H]3C(=O)C[C@@H]4CC(=O)CC[C@]4(C)[C@H]3CC(=O)[C@]12C`, the inhibition was 7.14% (inactive).
In the case of `O=C(Nc1ccc(C(=O)NN2C(=O)c3ccccc3C2=O)cc1)c1ccccc1`, the inhibition is reported as 8.25% (inactive).
`COc1cc(/C=C(\C#N)c2nc3ccccc3[nH]2)ccc1OC(=O)c1ccco1` was tested, and the inhibition was 7.39% (inactive).
With `C=CCn1c(=N)c(C(=O)NCCCOC)cc2c(=O)n3ccccc3nc21` the inhibition was 13.6% (inactive).
With `Cc1nc2sc3c(c2c(=O)n1/N=C/c1cccnc1)CCCC3` the inhibition was 2.58% (inactive).
For `COc1ccc(/C=C/C(=O)NC(=S)NNC(=O)c2cccnc2)cc1`, the inhibition was -8.48% (inactive).
In the case of `O=C(COc1ccc(Br)cc1CO)Nc1ccccc1`, the inhibition is reported as 9.17% (inactive).
For `Cc1nc(SCc2ccccc2C)n[nH]1`, the inhibition was -7.66% (inactive).
`COc1ccc(/C=N/N=C2/NC(=O)C(CC(=O)NC(C)C)S2)cc1` (centres undefined) was tested, and the inhibition was 10.2% (inactive).
With `O=C(N/N=C/c1ccc(-c2ccc([N+](=O)[O-])cc2)o1)C(O)c1ccccc1` (centres undefined) the inhibition was 18.2% (inactive).
With `Cc1nc2ccccc2c2oc(C(=O)NC3CC3)cc12` the inhibition was 1.86% (inactive).
In the case of `CCCn1c(C)cc(/C=C(\C#N)C(=O)OCC(=O)NC(=O)NCC)c1C`, the inhibition is reported as 8.1% (inactive).
`Cn1c(N)c(C(=O)COC(=O)C2=COCCO2)c(=O)n(C)c1=O` was tested, and the inhibition was 3.8% (inactive).
`CC(C)N(CCc1ccncc1)C(=O)Nc1ccc(Cl)c(Cl)c1` was tested, and the inhibition was -5.52% (inactive).
`CC1CCCCN1C(=O)c1cc(-c2ccc(Cl)c(Cl)c2)on1` (centres undefined) was tested, and the inhibition was -16.2% (inactive).
`COc1cc2nc(C3CCC3)n(NC(=O)c3ccco3)c(=O)c2cc1OC` was tested, and the inhibition was 11.3% (inactive).
In the case of `Cc1ccc(N2CC(C(=O)Nc3cccc(F)c3)CC2=O)cc1` (centres undefined), the inhibition is reported as 2.83% (inactive).
In the case of `O=C(NCc1cccs1)C1CCCN(S(=O)(=O)c2ccc(Br)s2)C1` (centres undefined), the inhibition is reported as 18.8% (inactive).
`O=C(C1CCCCN1S(=O)(=O)c1ccccc1[N+](=O)[O-])N1CCCC1` (centres undefined) was tested, and the inhibition was -3.36% (inactive).
`Cc1cc2cc(CN(Cc3ccco3)S(=O)(=O)c3c(C)ccc4nsnc34)c(=O)[nH]c2cc1C` was tested, and the inhibition was 12.1% (inactive).
For `Cc1ccc(NC(=O)N2CCN(S(=O)(=O)c3ccccc3)CC2)cc1`, the inhibition was -1.89% (inactive).
In the case of `C=CCN=C1S/C(=C\c2ccc(Cl)cc2)C(=O)N1CC=C`, the inhibition is reported as 3.89% (inactive).
With `Cc1ccc(CN2C(=O)N/C(=C\c3cccn3-c3cccc(C(=O)O)c3)C2=O)cc1` the inhibition was 11.9% (inactive).
For `Cc1ccccc1OCCCC(=O)Nc1ccccc1C(F)(F)F`, the inhibition was -2.79% (inactive).
In the case of `O=C1N(Cc2ccccc2)CCCC12CCCN(Cc1ccccc1)C2=O`, the inhibition is reported as 8.22% (inactive).
For `CC(=O)Nc1ccc(S(=O)(=O)N2CCC(NC(=O)C(Cc3cccn3C)NC(C)=O)CC2)cc1` (centres undefined), the inhibition was -2.05% (inactive).
With `CC(C)CC(C(=O)NC(=O)NCc1ccccc1)N1C(=O)c2ccccc2C1=O` (centres undefined) the inhibition was 7.55% (inactive).
For `Cc1cccc(NC(=O)c2c(-c3ccccc3)noc2C)n1`, the inhibition was 3.16% (inactive).
`CC(=O)c1sc(-c2ccc(F)cc2)cc1NS(=O)(=O)c1ccc(C)cc1` was tested, and the inhibition was 0.65% (inactive).
With `Cc1ccc(CNC(=O)C2CCCN(S(=O)(=O)c3cnc[nH]3)C2)cc1` (centres undefined) the inhibition was -2.21% (inactive).
With `CCOC(=O)NNS(=O)(=O)c1cc(Br)ccc1Br` the inhibition was -1.42% (inactive).
With `CN(C)S(=O)(=O)c1ccc(C(=O)OCCn2cnc3c2c(=O)n(C)c(=O)n3C)cc1` the inhibition was -2.31% (inactive).
With `O=C(Cn1cc(C(F)(F)F)ccc1=O)N1CCN(S(=O)(=O)c2ccc(Cl)cc2)CC1` the inhibition was 0.58% (inactive).
For `Cc1ccc(S(=O)(=O)Nc2ccc3oc(=O)sc3c2)c(C)c1`, the inhibition was 21.7% (inactive).
`COC(=O)c1cccc(NC(=O)C2COc3ccccc3O2)c1C` (centres undefined) was tested, and the inhibition was 3.13% (inactive).
In the case of `CCC(C)NC(=O)CSc1nc(-c2cccs2)cc(C(F)(F)F)n1` (centres undefined), the inhibition is reported as 18.3% (inactive).
`COc1ccccc1C(=O)Nn1c(-c2cccs2)nc2ccccc2c1=O` was tested, and the inhibition was 10.4% (inactive).
With `COC(=O)N1CCCc2cc(C)ccc21` the inhibition was -4.46% (inactive).
`O=C(CN(c1ccccc1)S(=O)(=O)c1ccccc1)NCCSc1nc2ccccc2s1` was tested, and the inhibition was 4.5% (inactive).
For `CCN(CC)CCCNC(=O)C(C)n1c2ccccc2c2nc(=O)cc(C)n21` (centres undefined), the inhibition was 3.31% (inactive).
`CC(=O)NNC(=S)NCCc1ccccc1` was tested, and the inhibition was 6.55% (inactive).
With `Cc1cccc2c1Sc1ccccc1CC2=O` the inhibition was 7.62% (inactive).
With `CCCC(=O)c1cn(CC(=O)OC)c2ccccc12` the inhibition was 1.35% (inactive).
In the case of `CCC1CCc2[nH]nc(C(=O)O)c2C1` (centres undefined), the inhibition is reported as 7.24% (inactive).
In the case of `CCOC(=O)NN1C(=O)c2ccccc2NC1(C)C`, the inhibition is reported as 13.7% (inactive).
In the case of `COc1cccc(C(=O)NN2C(=O)C3C4C=CC(O4)C3C2=O)c1` (centres undefined), the inhibition is reported as 6.4% (inactive).
For `O=C1OC(/C(=C\Nc2ccc(F)cc2F)[N+](=O)[O-])c2ccccc21` (centres undefined), the inhibition was 8.86% (inactive).
For `Nc1ccc2nc(-c3ccc(Cl)cc3)[nH]c2c1`, the inhibition was 14% (inactive).
With `Cc1cccc2cc(COC(=O)c3cccc([N+](=O)[O-])c3)c(=O)[nH]c12` the inhibition was 3.82% (inactive).
`Clc1ccc(/C=N\Nc2ccccc2)cc1` was tested, and the inhibition was 4.31% (inactive).
With `COC(=O)CN1C(c2ccc(Cl)cc2)=Nc2ccc(Cl)cc2C1c1ccccc1` (centres undefined) the inhibition was 8.62% (inactive).
In the case of `Cc1cc(SCC(=O)N/N=C/c2ccc(O)c(O)c2O)c(C)cc1Br`, the inhibition is reported as 39% (inactive).
For `Cc1nc(-c2cccc(S(=O)(=O)N3CC(C)OC(C)C3)c2)cs1` (centres undefined), the inhibition was -2.63% (inactive).
With `NC(=S)Nc1nc2ccccc2[nH]c1=O` the inhibition was 23.5% (active).
With `CS(=O)(=O)NCc1ccc(C(=O)O)cc1` the inhibition was 9.65% (inactive).
`O=S(=O)(Nc1ccc(O)c(Sc2nc3ccccc3s2)c1)c1ccc(Cl)cc1` was tested, and the inhibition was 0.11% (inactive).
`CC(=O)N1CCN(c2ccc(NC(=O)C(C)Oc3ccc(Cl)cc3Cl)cc2)CC1` (centres undefined) was tested, and the inhibition was 4.51% (inactive).
In the case of `Oc1ccc(Cl)cc1N=Cc1sc2ccccc2c1Cl`, the inhibition is reported as 21% (inactive).
With `Cc1ccc(C(=O)Nc2nc(=O)n(C(=O)c3ccccc3C)s2)cc1` the inhibition was 4.83% (inactive).
With `O=c1[nH]c2ccc(Cl)cc2c(-c2ccccc2)c1SC(=S)N1CCOCC1` the inhibition was 44% (inactive).
For `Cc1cc(C)n2nc(N)c(N=Nc3ccc4c(c3)OCO4)c2n1`, the inhibition was -0.91% (inactive).
In the case of `Nc1cc(-c2ccccc2)nn1Cc1ccccc1`, the inhibition is reported as 34.3% (inactive).
`CCOc1cccc2cc(C(=O)Nc3ccccc3-c3ccccc3)c(=O)oc12` was tested, and the inhibition was 1.66% (inactive).
`O=C(/C=C/c1cccs1)NC(=S)Nc1ccccc1` was tested, and the inhibition was 22% (inactive).
`CN(Cc1cnccn1)Cc1c(C(=O)N2CCc3ccccc3C2)nc2ccc(Cl)cn12` was tested, and the inhibition was 1.48% (inactive).
With `Cc1nc(SCC(=O)NCc2cccs2)nc(C)c1C` the inhibition was 1.91% (inactive).
